Structures are written as SMILES. Where “and” joins values, the source holds several entries; their conditions need not be identical. Equal entries are not always repeated. Results filed as inconclusive are left out. More than one record can exist for a structure, and the calls need not agree. Calls of active or inactive are those of the source. Unless noted, calls come from the whole dose curve; as a rule, active = well fitted curve in the direction sought with a large enough effect in the repeat runs; inconclusive = weak or mixed curves; inactive = no such curve, though single readings can be large; an effect the other way counts as inactive or inconclusive.

A short description of test [1]: qHTS assay to identify small molecule that activate the aryl hydrocarbon receptor (AhR) signaling pathway - cell viability counter screen (AID 743086). Note: nearly all actives have a fitted effect of over 45% in size. Note: potency is the fitted concentration of half-maximal effect. A digest of the protocol: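 HepG2-AhR-luc (HG2L7.5c1) cells, 4000/well, were preincubated 5 h at 37C, exposed to compound in qHTS format for 24 hr at 37C, then given CellTiter-Fluor for 30 min; viability was read as fluorescence in the reporter wells.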
Background: In qHTS, concentration-response curves come from the screen itself.

A short description of test [2]: qHTS assay to identify small molecule antagonists of the peroxisome proliferator-activated receptor gamma (PPARg) signaling pathway - cell viability counter screen (AID 743194). Note: nearly all actives have a fitted effect of over 55% in size. The conditions noted are these: Potency: co-treated with 50 nM rosiglitazone unless noted. A digest of the protocol: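 PPARg-UAS-bla HEK293H cells were plated, rested 5 h at 37 C, then treated with compounds plus rosiglitazone (50 nM final) for 17 h at 37 C; viability was then read by CellTiter-Glo luminescence after 30 min at room temperature.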

Test [3] is described as follows: qHTS assay for small molecule agonists of the antioxidant response element (ARE) signaling pathway (AID 743202; active = well fitted activation curve with a large enough effect in the signal ratio in the repeat runs, not every such curve was filed as active; the % refers to the signal ratio; note: potency is the fitted concentration of half-maximal effect). The essentials:
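Steps: seed ARE-bla HepG2 cells (2,000/well); incubate 5 h at 37 C; add compounds by pin tool; incubate 16 h at 37 C; add FRET substrate; read fluorescence after 2 h at RT.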

Test [4] in a line: qHTS assay for small molecule agonists of the antioxidant response element (ARE) signaling pathway - cell viability counter screen (AID 743203; calls by dose curve; note: nearly all actives have a fitted effect of over 55% in size; note: potency is the fitted concentration of half-maximal effect). The essentials: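 Parallel cytotoxicity read-out for the ARE-bla screen: HepG2 reporter cells, 16 hrs with compounds, then CellTiter-Glo luminescence.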
A short description of test [5]: qHTS assay for small molecule activators of the heat shock response signaling pathway (AID 743210; active = well fitted activation curve with a large enough effect in the signal ratio in the repeat runs, with a control signal flat, not every such curve was filed as active; the % refers to the signal ratio;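 note: HeLa cells with beta-lactamase reporter driven by heat shock elements; series mostly up to about 63 µM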). A digest of the protocol:
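Activation of heat shock element-controlled beta-lactamase expression is measured in HeLa cells by LiveBLAzer FRET fluorescence, with compound exposure lasting 5 h at 37 C and substrate loading 2.5 h at room temperature.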

The nature of test [6]: qHTS assay to identify small molecule agonists of the peroxisome proliferator-activated receptor delta (PPARd) signaling pathway - cell viability counter screen (AID 743211). Note: nearly all actives have a fitted effect of over 55% in size. Note: potency is the fitted concentration of half-maximal effect. The essentials: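 Luminescent ATP viability assay (CellTiter-Glo, 30 min RT) in UAS-bla HEK293H cells carrying the PPAR delta reporter construct, 3000 cells/well, after a 17 h compound treatment at 37 C.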

Test [7] is described as follows: qHTS assay to identify small molecule antagonists of the peroxisome proliferator-activated receptor delta (PPARd) signaling pathway - cell viability counter screen (AID 743213). Note: nearly all actives have a fitted effect of over 50% in size. Note: potency is the fitted concentration of half-maximal effect. A digest of the protocol:
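Same-well viability: cells pre-incubated 5 h, dosed with compound plus 300 nM L165041, kept 17 h at 37 C, FRET substrate 2 h RT, then CellTiter-Glo 30 min RT and luminescence.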

Test [8] in a line: qHTS assay to identify small molecule agonists of the farnesoid-X-receptor (FXR) signaling pathway - cell viability counter screen (AID 743218). Note: nearly all actives have a fitted effect of over 45% in size. Note: potency is the fitted concentration of half-maximal effect. The essentials: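 Same-well cytotoxicity check on FXR-UAS-bla HEK 293T cells: 5 h attachment, 16 h compound at 37 C, CellTiter-Glo luminescence read at room temperature after 30 min.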
A short description of test [9]: qHTS assay to identify small molecule antagonists of the farnesoid-X-receptor (FXR) signaling pathway - cell viability counter screen (AID 743221; active = well fitted cell-killing curve with a large enough effect in the repeat runs, not every such curve was filed as active; note: nearly all actives have a fitted effect of over 50% in size; note: potency is the fitted concentration of half-maximal effect). The essentials:
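In GeneBLAzer FXR-UAS-bla HEK 293T cells stimulated with 50 uM chenodeoxycholic acid (final), compounds acted for 16 h at 37 C. Viability was assessed afterwards by CellTiter-Glo luminescence.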

Test [10] addresses Vitamin D3 receptor (Homo sapiens) (UniProt P11473). Nature of the test: qHTS assay to identify small molecule antagonists of the vitamin D receptor (VDR) signaling pathway (AID 743223; active = well fitted inhibition curve with a large enough effect in the signal ratio in the repeat runs, not every such curve was filed as active; the % refers to the signal ratio). A digest of the protocol:
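Agonist 1alpha,25-dihydroxyvitamin D3 (3 nM in well) was added with each compound to VDR-bla cells preincubated 4 h. Cells stood 16 h at 37C, then FRET substrate 2 h at room temperature; fluorescence intensity recorded.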

Test [11] can be described thus: qHTS assay to identify small molecule agonists of the NFkB signaling pathway - cell viability counter screen (AID 1159515; calls by dose curve; note: nearly all actives have a fitted effect of over 55% in size; note: potency is the fitted concentration of half-maximal effect). A digest of the protocol: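 Counter screen run alongside the NFkB-bla agonist assay: ME-180 reporter cells exposed to compounds for 5 hr, then lysed with CellTiter-Glo in the same wells. Luminescence, read after 30 min, reflects viable cells.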

A short description of test [12]: qHTS assay for small molecule activators of the heat shock response signaling pathway - cell viability counter screen (AID 743209). Note: nearly all actives have a fitted effect of over 50% in size. A digest of the protocol:
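To flag cytotoxic compounds, HSE-bla HeLa cells plated at 1500 cells/well were dosed for 5 h at 37 C, followed by the reporter FRET read and then CellTiter-Glo, with luminescence recorded 30 min after reagent addition.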

A short description of test [13]: qHTS assay to identify small molecule agonists of the vitamin D receptor (VDR) signaling pathway - cell viability counter screen (AID 743224). Note: series mostly up to about 63 µM; nearly all actives have a fitted effect of over 50% in size. A digest of the protocol: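 Counter screen for cytotoxicity: VDR-bla cells at 2,000 cells/well, 16 h compound exposure, then CellTiter-Glo luminescence after the beta-lactamase measurement.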
For test [14], the target named is Peroxisome proliferator-activated receptor gamma (Homo sapiens) (UniProt P37231). Nature of the test: qHTS assay to identify small molecule agonists of the peroxisome proliferator-activated receptor gamma (PPARg) signaling pathway (AID 743094; active = well fitted activation curve with a large enough effect in the signal ratio in the repeat runs, not every such curve was filed as active; the % refers to the signal ratio). The essentials: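 Fluorescence-based beta-lactamase readout in HEK293H PPARg UAS-bla cells after 17 h compound exposure (37C) and 1 h B/G FRET substrate incubation at room temperature.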

Test [15] has as its target Peroxisome proliferator-activated receptor delta (Homo sapiens) (UniProt Q03181). Nature of the test: qHTS assay to identify small molecule agonists of the peroxisome proliferator-activated receptor delta (PPARd) signaling pathway (AID 743212; calls by dose curve). A digest of the protocol:
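Cells expressing a UAS-driven beta-lactamase reporter (PPARd-bla HEK293H) were given test compounds after a 5 h settle and kept at 37 C. Reporter activity was then measured as FRET fluorescence using LiveBLAzer B/G substrate.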

Test [16] addresses Bile acid receptor (Homo sapiens) (UniProt Q96RI1). Nature of the test: qHTS assay to identify small molecule antagonists of the farnesoid-X-receptor (FXR) signaling pathway (AID 743217; active = well fitted inhibition curve with a large enough effect in the signal ratio in the repeat runs, not every such curve was filed as active; the % refers to the signal ratio). The essentials:
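Quantitative HTS, beta-lactamase reporter format: FXR-UAS-bla HEK 293T cells co-treated 16 h at 37 °C with compounds and 50 uM final chenodeoxycholic acid, then read by B/G FRET fluorescence.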

The target is the same in test [17]. Nature of the test: qHTS assay to identify small molecule agonists of the farnesoid-X-receptor (FXR) signaling pathway (AID 743220; active = well fitted activation curve with a large enough effect in the signal ratio in the repeat runs, not every such curve was filed as active; the % refers to the signal ratio). A digest of the protocol:
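FXR-UAS-bla HEK 293T cells carrying a UAS-driven beta-lactamase reporter were plated for 5 h at 37C/5% CO2, then exposed to DMSO-dissolved Tox21 10K compounds for 16 h at 37C. A LiveBLAzer B/G FRET substrate was loaded for 2 h at room temperature before fluorescence reading.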

Test [18] deals with Peroxisome proliferator-activated receptor delta (Homo sapiens) (UniProt Q03181). Nature of the test: qHTS assay to identify small molecule antagonists of the peroxisome proliferator-activated receptor delta (PPARd) signaling pathway (AID 743215; active = well fitted inhibition curve with a large enough effect in the signal ratio in the repeat runs, not every such curve was filed as active; the % refers to the signal ratio;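 note: cells stimulated with agonist L165041 at 300 nM final during compound exposure; series mostly up to about 62 µM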). A digest of the protocol: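 Screen format: qHTS, antagonist mode. HEK293H PPARd-bla cells received compound and 300 nM L165041 (final), 17 h, 37 C. Beta-lactamase detected via FRET substrate fluorescence, 2 h, room temperature.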

Test [19] in a line: qHTS assay to identify small molecule antagonists of the vitamin D receptor (VDR) signaling pathway - cell viability counter screen (AID 743225). Note: nearly all actives have a fitted effect of over 50% in size. The essentials: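 Luminescent cell viability (CellTiter-Glo) in VDR-bla HEK 293T cells after 16 h compound exposure at 37C in the presence of 3 nM final 1-alpha,25-dihydroxy vitamin D3.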

Chain of Peroxisome proliferator-activated receptor gamma (Homo sapiens) (P37231 whole entry, looked up): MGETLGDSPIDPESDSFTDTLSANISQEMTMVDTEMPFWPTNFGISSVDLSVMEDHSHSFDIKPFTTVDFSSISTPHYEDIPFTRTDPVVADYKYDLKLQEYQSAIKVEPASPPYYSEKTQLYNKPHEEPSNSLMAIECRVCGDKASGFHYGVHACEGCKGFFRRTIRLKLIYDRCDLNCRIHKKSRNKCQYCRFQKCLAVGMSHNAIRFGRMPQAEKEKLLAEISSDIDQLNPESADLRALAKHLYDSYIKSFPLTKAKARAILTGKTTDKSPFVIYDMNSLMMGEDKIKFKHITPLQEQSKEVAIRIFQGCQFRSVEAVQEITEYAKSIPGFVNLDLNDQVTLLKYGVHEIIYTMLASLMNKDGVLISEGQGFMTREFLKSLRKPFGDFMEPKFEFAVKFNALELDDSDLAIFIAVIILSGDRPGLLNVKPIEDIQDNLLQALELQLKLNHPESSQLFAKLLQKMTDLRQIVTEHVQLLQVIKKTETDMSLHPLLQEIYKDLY
Chain of Peroxisome proliferator-activated receptor delta (Homo sapiens) (Q03181 whole entry, looked up): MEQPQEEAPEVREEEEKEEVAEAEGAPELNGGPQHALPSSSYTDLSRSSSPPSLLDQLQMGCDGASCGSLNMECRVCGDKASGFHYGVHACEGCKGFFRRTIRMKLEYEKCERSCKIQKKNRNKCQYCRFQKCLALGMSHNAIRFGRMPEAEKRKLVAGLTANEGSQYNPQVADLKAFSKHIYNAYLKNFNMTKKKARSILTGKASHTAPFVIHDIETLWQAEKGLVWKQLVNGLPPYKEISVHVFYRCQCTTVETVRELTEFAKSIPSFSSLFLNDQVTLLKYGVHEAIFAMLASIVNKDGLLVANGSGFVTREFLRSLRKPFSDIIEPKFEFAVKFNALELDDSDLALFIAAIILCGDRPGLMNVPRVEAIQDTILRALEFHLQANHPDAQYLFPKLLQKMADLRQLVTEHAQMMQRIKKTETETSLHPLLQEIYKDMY
Chain of Vitamin D3 receptor (Homo sapiens) (P11473 whole entry, looked up): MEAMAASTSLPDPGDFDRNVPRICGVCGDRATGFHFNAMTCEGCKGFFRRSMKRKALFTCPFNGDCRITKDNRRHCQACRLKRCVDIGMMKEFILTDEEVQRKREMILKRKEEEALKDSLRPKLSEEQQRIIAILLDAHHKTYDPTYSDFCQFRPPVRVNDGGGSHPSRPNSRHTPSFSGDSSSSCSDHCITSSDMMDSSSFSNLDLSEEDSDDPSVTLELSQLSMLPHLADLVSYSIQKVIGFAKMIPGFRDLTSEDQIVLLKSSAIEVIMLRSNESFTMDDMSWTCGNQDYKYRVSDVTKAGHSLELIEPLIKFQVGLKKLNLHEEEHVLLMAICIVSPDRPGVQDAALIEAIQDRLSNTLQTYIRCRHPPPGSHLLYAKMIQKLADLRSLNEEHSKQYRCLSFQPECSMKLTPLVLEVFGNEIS
Chain of Bile acid receptor (Homo sapiens) (Q96RI1 whole entry, looked up): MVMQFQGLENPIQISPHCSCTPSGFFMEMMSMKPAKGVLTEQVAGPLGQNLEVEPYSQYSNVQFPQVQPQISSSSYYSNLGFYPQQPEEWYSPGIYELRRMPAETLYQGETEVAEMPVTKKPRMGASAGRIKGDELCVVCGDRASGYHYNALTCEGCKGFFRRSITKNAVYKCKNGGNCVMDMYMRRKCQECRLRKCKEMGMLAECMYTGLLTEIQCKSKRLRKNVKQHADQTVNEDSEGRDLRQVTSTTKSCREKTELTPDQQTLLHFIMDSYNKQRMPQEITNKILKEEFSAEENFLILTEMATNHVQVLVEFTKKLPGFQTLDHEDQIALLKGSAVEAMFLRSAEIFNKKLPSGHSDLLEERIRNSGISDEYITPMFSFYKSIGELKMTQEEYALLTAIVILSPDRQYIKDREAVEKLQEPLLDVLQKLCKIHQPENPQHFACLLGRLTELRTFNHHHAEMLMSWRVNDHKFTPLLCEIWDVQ

In the case of `Oc1cccc2cccnc12`, the Potency entry in test [1] is “inactive and 18.8 µM (active) and 2.05 µM (active)”; in test [3] it was 6.14 µM (active) and 25.9 µM (active) and inactive; in test [4], “inactive and 4.33 µM (active)”; in test [6], 414 nM (active) and 155 nM (active) and inactive; in test [7], 521 nM (active) and 155 nM (active); in test [8], “inactive and 949 nM (active)”. Further, the Potency is 776 nM [cytotoxic] (active) and inactive in [9]; “inactive and 977 nM (active)” in test [11]. Moreover, the Potency entry in test [2] and in [10] was “inactive” each time. Moreover, the result in test [5] was inactive.

On to `CCCCn1cc[n+](C)c1C`, for which the Potency entry in test [1], in [2], in test [4], in test [12], in test [6] and in test [7] was “inactive” each time. Moreover, the Potency result in test [8], in test [9], in test [13] and in test [11] was “inactive” each time. Further, the Potency in test [3] was 60.8 µM (active) and 54.7 µM (active) and 61.6 µM (active). Also, in test [5], the outcome was inactive.

Take `CCCCn1cc[n+](C)c1`: the Potency result in test [1], in [2], in test [3], in test [4], in test [6] and in [7] was “inactive” each time. Moreover, the Potency result in test [8], in test [9], in test [13] and in test [11] was “inactive” each time.

With `CC(=O)O`, the Potency entry in test [1], in test [2], in [3], in test [4], in [6] and in test [7] was “inactive” each time. In addition, the Potency entry in [8], in test [9], in test [13] and in test [11] was “inactive” in each case.

On to `C[C@]12CCC(=O)C=C1CC[C@@H]1[C@@H]2CC[C@]2(C)C(=O)CC[C@@H]12`, for which the Potency result in test [1], in test [2], in test [4], in test [6], in [7] and in test [16] was “inactive” throughout. Moreover, the Potency entry in test [8], in [9], in [13] and in [11] was “inactive” each time. The call in test [14], in [5], in test [15] and in test [17] was inactive.

For `O=C(O)COc1ccc(Cl)cc1Cl`, the Potency entry in [1], in test [2], in [3], in test [4], in test [6] and in test [7] was “inactive” in each case. Also, the Potency entry in test [8], in test [9], in [10], in test [13], in [19] and in [11] was “inactive” each time. Further, the call in test [15] and in test [18] was inactive.

Turning to `CCOP(=S)(OCC)Oc1ccc2c(C)c(Cl)c(=O)oc2c1`, the Potency result in [1], in test [2], in test [3], in test [4], in [6] and in test [7] was “inactive” each time. The Potency result in [8], in [9], in test [13], in [19] and in test [11] was “inactive” throughout. Besides, the compound was classed as inactive in [14], in test [5], in test [15] and in test [18].

Turning to `O=[N+]([O-])O`, the Potency entry in [1], in [2], in [3], in test [4], in test [6] and in test [7] was “inactive” each time. In addition, the Potency result in test [8], in test [9], in test [13] and in test [11] was “inactive” in each case.

The values above are taken from PubChem BioAssay (Tox21).
